Test results from paper PMC4336329 (PLoS ONE, 2015).
Among all 310,000 compounds or so, about 14,000 (4.5%) showed an effect of 50% or more. The effect is printed as a negative number. For the sample, strong results were picked, then their nearest neighbours and some compounds at random.

The molecules below were run against human ether-à-go-go-related gene (hERG) potassium channel (human, UniProt Q12809) (assay: primary screen, population patch clamp on CHO cells stably expressing hERG; higher = less effect of the substance).
human ether-à-go-go-related gene (hERG) potassium channel, sequence (Q12809 whole entry, looked up): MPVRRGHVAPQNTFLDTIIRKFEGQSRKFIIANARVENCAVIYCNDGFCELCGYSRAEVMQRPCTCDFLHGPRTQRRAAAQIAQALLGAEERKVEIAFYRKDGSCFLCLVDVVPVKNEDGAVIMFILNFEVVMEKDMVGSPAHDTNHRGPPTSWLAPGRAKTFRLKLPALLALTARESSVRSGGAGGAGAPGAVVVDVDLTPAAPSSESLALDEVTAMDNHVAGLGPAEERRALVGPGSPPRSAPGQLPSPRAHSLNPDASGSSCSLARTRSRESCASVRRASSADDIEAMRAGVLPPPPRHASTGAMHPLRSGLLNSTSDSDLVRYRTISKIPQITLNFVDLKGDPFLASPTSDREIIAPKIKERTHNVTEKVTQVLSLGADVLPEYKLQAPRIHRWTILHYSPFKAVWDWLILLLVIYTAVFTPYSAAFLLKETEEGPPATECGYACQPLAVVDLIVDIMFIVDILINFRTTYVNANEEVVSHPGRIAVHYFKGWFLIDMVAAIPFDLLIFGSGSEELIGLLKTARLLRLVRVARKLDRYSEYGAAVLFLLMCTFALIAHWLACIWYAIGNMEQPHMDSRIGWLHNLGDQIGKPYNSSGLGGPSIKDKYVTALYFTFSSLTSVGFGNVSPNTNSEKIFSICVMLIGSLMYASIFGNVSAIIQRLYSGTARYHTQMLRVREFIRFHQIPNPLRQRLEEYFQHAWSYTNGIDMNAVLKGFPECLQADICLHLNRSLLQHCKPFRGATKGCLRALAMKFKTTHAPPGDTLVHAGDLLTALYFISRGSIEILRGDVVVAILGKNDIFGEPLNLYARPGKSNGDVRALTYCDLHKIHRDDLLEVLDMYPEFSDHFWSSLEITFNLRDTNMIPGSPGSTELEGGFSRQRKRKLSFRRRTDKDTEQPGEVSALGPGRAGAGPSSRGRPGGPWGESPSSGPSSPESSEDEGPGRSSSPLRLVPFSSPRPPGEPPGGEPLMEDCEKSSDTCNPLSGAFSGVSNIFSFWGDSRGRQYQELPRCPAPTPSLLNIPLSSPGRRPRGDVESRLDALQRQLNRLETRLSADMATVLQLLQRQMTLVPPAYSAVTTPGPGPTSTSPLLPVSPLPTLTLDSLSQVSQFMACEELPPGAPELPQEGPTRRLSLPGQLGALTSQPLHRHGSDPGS
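Also: peak tail current of the secondary pulse compared with the same well before compound.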

Structure (SMILES) | hERG current change (%, negative = inhibition) at 10uM
CC1N(C)c2cc(NC(=O)c3ccco3)c(P(=O)(Nc3ccc([N+](=O)[O-])cc3)N3CCOCC3)cc2C1(C)C (centres unmarked) | -56%
CC1CCC(CN2CCN=C2Nc2ccccc2)CC1 (centres unmarked) | -14.7%
Cc1ccccc1NC(=O)N1CCN(C/C=C/c2ccccc2)CC1 | -22.7%
CC(=O)N/C(=N/c1nc(C)cc(C)n1)Nc1ccc(C)cc1C | -10.6%
Cn1c(NC(=O)C(C)(C)Oc2ccc(Cl)cc2)cc(=O)n(C)c1=O | -15%
O=C(CCc1nnc2ccc(NCc3ccco3)nn12)N1CCN(c2ccc(F)cc2)CC1 | -46.7%
COC(=O)c1ccccc1NC(=O)N1CCN(C(=O)c2ccco2)CC1 | -25%
CCN(CC)S(=O)(=O)c1cccc(-c2n[nH]c(=S)n2/N=C/c2ccc(C(=O)OC)cc2)c1 | -34%
O=c1cc(-c2ccc(O)c(O)c2)oc2cc(O)c(C3OC(CO)C(O)C(O)C3O)c(O)c12 (centres unmarked) | 3.72%
COc1ccc(S(=O)(=O)N2CCN(C(=O)c3cc(-c4ccc(Br)cc4)n[nH]3)CC2)cc1OC | -13.5%
O=[N+]([O-])c1cc(F)c(N2CCCCC2)cc1Br | -3.83%
Cc1cc2c(cc1C)NC(=O)CC(C(F)(F)C(F)(F)C(F)(F)F)=N2 | 9.6%
C#Cc1ccc(CN2CCC(C(=O)Nc3ccc(Oc4ccccc4)nc3)CC2)cc1 | -72.3%
CCOC(=O)c1ccc(NC(=S)NCCCN2CCN(C3CCCCC3)CC2)cc1 | -53.7%
COc1cccc(N2C(=O)CC(N3CCN(c4ccc([N+](=O)[O-])cc4)CC3)C2=O)c1 (centres unmarked) | -52.1%
Cc1ccc(C(=O)NC(C)c2ccc(-n3ccnc3)cc2)c(C)c1 (centres unmarked) | -57.4%
O=C(NCCCN1CCOCC1)c1ccc(CSCc2cccc(Cl)c2)o1 | -64.4%
COc1cc(NC(=O)CCN2CCN(C/C=C/c3ccccc3)CC2)cc(OC)c1 | -69.3%
Cc1ccc(S[C@@H](CCN2CC[C@H](NC(=O)OCc3ccccc3)CCC2=O)c2ccccc2)cc1 | -26.1%
CCCNC(=O)c1cc(Cl)c(NC(=O)C2=CSCCO2)cc1OC | 16.5%
COC(=O)c1ccccc1C(=O)N1CCCC(CNC(=O)c2ccc(F)cc2)C1 (centres unmarked) | 11.2%
COc1ccc(/C=N/Nc2ccc([N+](=O)[O-])cc2)cc1O | 10.1%
COc1ccc(C(=O)Nc2nc3ccccc3[nH]2)cc1S(=O)(=O)N1CCOCC1 | -70.1%

Structure (SMILES) | hERG current change (%, negative = inhibition) at 10uM
C=CCN(c1ccccc1)S(=O)(=O)c1cccc(C(=O)NCC(c2ccc(F)cc2)N2CCOCC2)c1 (centres unmarked) | -29.6%
C=C1CCN([C@H](C(=O)NCc2ccccc2)C(C)C)S(=O)(=O)c2ccccc21 | 3.33%
CCOc1ccc(NC(=O)Cn2nnc(C(=O)NCc3cccs3)c2N)cc1 | 13.8%
Cc1cccc2cc(CN(CC3CCCO3)C(=O)NC3CCCCC3)c(=O)[nH]c12 (centres unmarked) | -9.99%
O=C(CCS(=O)(=O)c1cccc2nsnc12)N1CCN(c2ccccc2F)CC1 | -30.3%
COP(=O)(OC)C(Nc1ccccc1)c1ccccc1 (centres unmarked) | 11.4%
CCn1nc(C)c(CNC(=O)CC2C(=O)NCCN2Cc2ccc(C)o2)c1C (centres unmarked) | -68.4%
COCCN1Cc2cccc(C(=O)N3CCN(c4cc(C)ccc4C)CC3)c2C1=O | -16.5%
CCOC(=O)Cn1ccc(NC(=O)COc2ccc(F)cc2F)n1 | -2.52%
COC(=O)c1ccccc1NC(=O)CN1CCCCC1 | 9.99%
C=CCN1CCN(C(c2ccccc2OC)c2nnnn2C(C)(C)C)CC1.Cl (centres unmarked) | -0.19%
O=C(N/N=C/c1cn(-c2ccccc2)nc1-c1ccc2c(c1)OCCO2)c1ccncc1 | 15.2%
O=C(CN1C(=O)/C(=C/c2c(F)cccc2Cl)Oc2ccccc21)NCc1ccco1 | 10.9%
COC(=O)CCC(=O)c1oc2ccc(OC)cc2c1N | 4.41%
COc1ccc(NC(=O)NNC(=O)C(C)Oc2ccc3ccccc3c2)cc1 (centres unmarked) | 8.34%
COc1ccc([N+](=O)[O-])cc1NC(=O)c1cccs1 | 4.41%
CC(C)NC(=O)NC(=O)CSc1ncccn1 | 15.7%
COc1cccc(CC(=O)Nc2ccc3nc(C)sc3c2)c1 | 8.73%
CCc1ccccc1NC(=O)C1CCCN(c2ncnc3onc(-c4ccc(F)cc4)c23)C1 (centres unmarked) | 11.2%
CCn1cc(S(=O)(=O)N2CCCC2)cn1 | 8.1%
COC(=O)c1sccc1NC(=O)c1c(-c2ccccc2)noc1C | -26.5%
Cc1ccc(C(=O)N2CCC(C)CC2)cc1S(=O)(=O)N1CCCCC1 | -10.2%
O=c1ccc2cc(S(=O)(=O)N3CCN(c4ccccc4)CC3)ccc2o1 | -0.646%

Structure (SMILES) | hERG current change (%, negative = inhibition) at 10uM
CCOC(=O)C1(Cc2cccc(OC)c2)CCN(C/C=C/c2ccccc2)CC1 | -75.9%
C=CCn1c(SCc2nc3c(c(=O)[nH]c(=O)n3CCCC)n2CCC)nnc1-c1ccccc1 | -60.5%
COc1ccc(CN(Cc2cc3ccc(C)cc3[nH]c2=O)Cc2nnnn2C2CCCC2)cc1 | -21.4%
CCOC(=O)c1c(-c2ccc(C)o2)csc1NC(=O)COC(=O)c1cccs1 | -12%
O=C(Nc1ccc(C(=O)N2CCCC2)cc1)c1ccc2c(c1)OCO2 | -0.403%
COc1cccc(CN2CCN(C(=O)COc3ccc4ccccc4c3)CC2)c1 | -38.7%
c1ccc2c(NC3C4CC5CC(C4)CC3C5)nc(N3CCOCC3)nc2c1 (centres unmarked) | -35.1%
CCc1ccc(C(=O)OCC(=O)c2c(N)n(CC(C)C)c(=O)n(C)c2=O)cc1 | -0.249%
O=C(/C=C/c1ccc(Cl)cc1)NC1CC2CCC1C2 (centres unmarked) | -53.1%
CC(=O)Nc1ccc(NC(=O)C(C)OC(=O)c2cccc(S(=O)(=O)N3CCCC3)c2)cc1 (centres unmarked) | 10.4%
Cl.c1ccc(Nc2nc(NCC3CCCO3)c3ccccc3n2)cc1 (centres unmarked) | -31.2%
O=C(Cc1ccc([N+](=O)[O-])cc1)NC1CCCCCC1 | 7.55%
C/C(=N\NC(=O)c1[nH]c2c([N+](=O)[O-])cc(C)cc2c1-c1ccccc1)c1cccnc1 | 6.67%
O=C(Nc1cc(C(F)(F)F)ccc1N1CCOCC1)c1ccco1 | 6.93%
COc1ccc2[nH]cc(CCCN3C(=O)c4ccccc4C3=O)c2c1 | -4.87%
Cc1nonc1NC(=O)CSc1nnc(-c2ccoc2C)n1C | 4.89%
Cc1ccc(C(=O)N2CCN(c3ncnc4c(-c5ccccc5)nsc34)CC2)cc1 | 18.1%
Cc1c(C(=O)NCc2ccc(S(N)(=O)=O)cc2)oc2ccc(Cl)cc12 | 10%
Cc1cccc(NC(=S)N2CCN(C(=O)c3ccco3)CC2)c1 | -9.36%
CCOc1ccc(OCCOCCN2CCc3ccccc3C2)cc1 | -74.8%
CC(C)N1CCC(N2CCN(Cc3ccc4nonc4c3)CC2CCO)CC1 (centres unmarked) | -27.5%
CCOc1ccc(NC(=O)CCC(=O)OC)cc1 | -1.95%
CCc1c(C)sc(NC(=O)/C=C/C(=O)O)c1C(N)=O | 36.5%

Structure (SMILES) | hERG current change (%, negative = inhibition) at 10uM
Cc1ccc2cc(CNC(C)C)c(=O)[nH]c2c1 | -9.38%
O=C(c1ccc(F)cc1)N1CCCC(c2ccccc2)C1 (centres unmarked) | 15.8%
CC(NCc1ccco1)C(=O)N1CCc2ccccc2C1.Cl (centres unmarked) | 14%
CCCCc1cn(C[C@H]2CC[C@@H]([C@@H]3CC[C@H](Cn4cc(CCCC)nn4)O3)O2)nn1 | -54.9%
COc1ccc(C(=S)N2CCOCC2)cc1OS(=O)(=O)c1ccc(Br)cc1 | -70%
Cc1cc(Nc2c(C)n(C)n(-c3ccccc3)c2=O)n2c(nc3cc(F)c(F)cc32)c1C#N | 19.2%
Br.C=CCn1c(=N)n(CC(=O)c2ccc(Br)s2)c2ccccc21 | -58.6%
CC(=O)c1sc(NC(=O)c2cc(=O)c3ccccc3o2)nc1C | 10.1%
CC(CC(=O)O)CC(=O)Nc1cc([N+](=O)[O-])ccc1O (centres unmarked) | -2.89%
O=C(NCCSCc1ccc(Cl)cc1)c1cccs1 | -63.7%
Cc1nn(C)c(C)c1NS(=O)(=O)c1ccccc1Cl | 4.16%
Cc1cccc(OCCCn2c(CO)nc3ccccc32)c1 | -32.3%
COc1ccc(NC(=S)Nc2ccccn2)cc1 | 13.5%
Cl.O=C(CCN1CCC(c2ccccc2)C1)c1ccc2c(c1)OCCO2 (centres unmarked) | -56%
Cc1ccc2c(c1)N(CCCC(=O)Nc1cccc(C(F)(F)F)c1)C(=O)CO2 | 12.9%
COc1cc(Br)cc(CN2CCN(C=O)CC2)c1O | -2.6%
O=C(CNC(=O)c1ccc(Br)o1)NCc1ccccc1 | 6.66%
COC(=O)CSc1nnc(-c2ccccn2)n1Cc1ccco1 | -13.8%
Cc1ccc(C)c(CN2C(=O)CSc3ccc(C(=O)NCC(C)CN4CCC(C)CC4)cc32)c1 (centres unmarked) | -75.8%
COCC1CCCCN1C(=O)c1ccc(OC2CCN(Cc3ccccn3)CC2)cc1 (centres unmarked) | 1.34%
COC(=O)c1cc(NC(=O)CC2NCCNC2=O)cc(C(=O)OC)c1 (centres unmarked) | 5.72%
COc1ccccc1-c1cc(C(=O)NC2CCN(C)CC2)c2ccc(Cl)c(C)c2n1 | -42%
Cc1ccccc1-n1ncc(C(C)NC(=O)c2ccccc2)c1C (centres unmarked) | -4.33%
